Reference: the supplement of paper PMC3334620
The full ranking holds about 33,000 sequences; the median of “E-score (-0.5 to 0.5)” is about -0.017, and the highest 2% start at about 0.3. The sample holds the highest values, similar sequences and a random draw of the others, so the mix is not that of the screen.

target: T1, Sut1 (UniProt P53032); assay: PBM E-score (8-mer binding enrichment) (E-score (-0.5 to 0.5)); higher = stronger / more preferred TF binding; conditions: protein concentration: 200 nM; construct: GST-full length
T1 sequence: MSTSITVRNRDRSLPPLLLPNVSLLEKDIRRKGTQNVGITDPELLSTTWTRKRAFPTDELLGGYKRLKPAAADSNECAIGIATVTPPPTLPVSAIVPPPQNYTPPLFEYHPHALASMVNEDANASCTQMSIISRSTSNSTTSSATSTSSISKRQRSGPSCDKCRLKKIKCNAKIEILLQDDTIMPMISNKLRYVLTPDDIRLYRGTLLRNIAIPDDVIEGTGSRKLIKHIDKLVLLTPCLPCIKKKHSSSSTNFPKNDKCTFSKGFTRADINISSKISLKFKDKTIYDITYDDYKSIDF
Method: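 Universal 'all 10-mer' protein binding microarrays (Agilent AMADID 015681) probed with GST-tagged S. cerevisiae TFs (full-length or DBD) made by in vitro transcription/translation (PURExpress), about 100-200 nM. Bound TF was detected with fluorescent anti-GST. Each ungapped 8-mer (which stands for itself and its reverse complement) is scored by the PBM enrichment score (E-score), a modified Wilcoxon-Mann-Whitney statistic from -0.5 to +0.5, computed with the Universal PBM Analysis Suite. Scale: above 0.35 generally sequence-specific binding.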

| Sequence | PBM E-score |
| --- | --- |
| GTCTCGGA | 0.316 |
| ATGATTTA | 0.222 |
| AAAATGAA | 0.0412 |
| CACTATAA | -0.0412 |
| CGTCCGAC | -0.14 |
| ACTCCGTA | 0.478 |
| ACATTATC | 0.102 |
| CGGACAAG | 0.22 |
| ATCCGGTA | 0.135 |
| CGGAGAGC | 0.109 |
| GGTCTCGA | 0.00072 |
| CTCCGGGA | 0.436 |
| CCCGGAGG | 0.0148 |
| CGCCGAAG | 0.0368 |
| CACTCCGG | 0.476 |
| ATATATAT | 0.302 |
| CGACTCCC | -0.211 |
| CGTAGCAG | -0.128 |
| ATACTCCA | -0.0121 |
| CGTCCGTA | 0.0823 |
| GGCCGGCA | 0.00533 |
| CTGAGTGC | -0.199 |

| Sequence | PBM E-score |
| --- | --- |
| ACCGGAGA | 0.43 |
| GGTTCGAA | 0.14 |
| ACTCAATG | 0.104 |
| AGTCGGAA | 0.243 |
| CCATCTCC | 0.256 |
| CGATGCTC | 0.156 |
| AAAACAAT | 0.215 |
| TCTAATAA | 0.173 |
| AAAAGCAA | 0.242 |
| ACCAACGT | 0.00237 |
| CGGACTAA | 0.454 |
| AGGCTCCC | -0.0884 |
| AGACCGGA | 0.277 |
| CTCGCCCC | -0.298 |
| ATACGAGG | -0.165 |
| CCCCGGAG | 0.454 |
| GGAACTAC | -0.062 |
| GCCGGAAA | 0.244 |
| GCTTTGAA | -0.00621 |
| ACGGACTA | 0.431 |
| GCCTAGGA | -0.122 |
| ATCCAGAC | -0.0133 |

| Sequence | PBM E-score |
| --- | --- |
| CTCCGGTA | 0.413 |
| AGGTCCGA | 0.457 |
| TGTCCTAA | -0.0608 |
| ACGAGGTG | -0.21 |
| AACTCGCT | 0.0435 |
| AAGAAAAA | 0.319 |
| GCTATAAA | 0.194 |
| AAAATAAC | 0.12 |
| CTCCGTGA | 0.407 |
| AACCAACC | -0.178 |
| CAGCTGAA | -0.109 |
| GGGAATAC | -0.0577 |
| CAAGGAGA | 0.0606 |
| GTTATAAA | 0.303 |
| AACTACAT | 0.141 |
| ATAAATAG | 0.295 |
| CGACGAAA | 0.0757 |
| AATCTCTG | -0.129 |
| CAGTTCTA | -0.125 |
| CACACGGA | 0.12 |
| GCTCCGCA | 0.227 |
| AATATAGC | 0.0924 |

| Sequence | PBM E-score |
| --- | --- |
| AAGCACGC | -0.122 |
| CACCCCGA | 0.134 |
| GGCTAATA | 0.17 |
| AGCCACCG | -0.122 |
| AGGAGAAC | -0.0513 |
| CACAGCAC | -0.205 |
| CACAAATA | 0.13 |
| GGTTAATA | 0.163 |
| GGAAGAGA | 0.0239 |
| GTAATTAA | 0.161 |
| TAATCGCA | -0.0128 |
| ACTCCGCA | 0.473 |
| AGAGTAAG | 0.016 |
| ACGTTTGA | 0.132 |
| AGTCCTGC | -0.19 |
| ATCGCTGC | -0.111 |
| GATGGTGA | -0.174 |
| CATTCGGG | -0.0375 |
| CGTTAAGC | 0.125 |
| AGATTAAT | 0.222 |
| GCGCGGAC | 0.218 |
